The source of these data is PubChem BioAssay (NCI).

Assay [1] is described as follows: NCI Yeast Anticancer Drug Screen. Data for the rad50 strain (AID 155).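 Also: 0% = growth of vehicle-only cultures of the same strain.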 The conditions noted are these: S. cerevisiae rad50 strain growth inhibition; at 50.0 µM; hits give high values. A digest of the protocol: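 Compounds were tested on a yeast strain with an engineered DNA damage repair alteration; the reported value is growth inhibition normalised to vehicle treatment.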

Assay [2] in a line: NCI Yeast Anticancer Drug Screen. Data for the mec2-1 strain (AID 157). The note with it: S. cerevisiae mec2-1 strain, at 50.0 µM, hits give high values. The method, boiled down: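 Compounds were applied to mec2-1 yeast cells. Their growth was then compared with that of vehicle-treated cultures to give growth inhibition.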
Assay [3] is described as follows: NCI Yeast Anticancer Drug Screen. Data for the sgs1 mgt1 strain (AID 161).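 Also: 0% = growth of cultures given vehicle only.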 The conditions noted are these: S. cerevisiae sgs1 mgt1 strain, at 50.0 µM, hits give high values. The method, boiled down:
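Yeast cells carrying a defined DNA-repair defect were exposed to test compounds. Growth inhibition was measured relative to vehicle-treated controls.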

A short description of assay [4]: NCI Yeast Anticancer Drug Screen. Data for the cln2 rad14 strain (AID 165).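 Also: 0% = growth equal to vehicle treated cultures.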 The note with it: S. cerevisiae cln2 rad14 strain, at 50.0 µM, hits give high values. A digest of the protocol:
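Strain: cln2 rad14 yeast, altered in cell cycle control and DNA damage repair. Read-out: growth inhibition vs vehicle.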

Assay [5] can be described thus: NCI Yeast Anticancer Drug Screen. Data for the bub3 strain (AID 167). The conditions noted are these: S. cerevisiae bub3 mutant strain, at 50.0 µM, hits give high values. A digest of the protocol:
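Growth of a checkpoint-deficient yeast mutant is measured after compound exposure. Values represent inhibition relative to vehicle.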

Assay [6] is described as follows: NCI Yeast Anticancer Drug Screen. Data for the mlh1 rad18 strain (AID 175). The conditions noted are these: S. cerevisiae mlh1 rad18 strain growth inhibition; at 50.0 µM; hits give high values. The method, boiled down: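 A repair-deficient yeast strain is exposed to test compound, and growth is scored relative to vehicle-treated controls.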

About 79,000 compounds went through this panel and 15% of them were active in at least one assay; those are over-represented in the sample as a whole. A number with no mark means an inactive call. The source made the active and inactive calls. Rule as the data show it: active = growth inhibition above about 70%; inactive = the rest.

Regarding `O=C1CSC=NN1c1ccccc1`, the growth inhibition was -12.8% in assay [1]; -6.75% in assay [2]; -14.9% in assay [3]; -9.75% in assay [4]; 5.75% in assay [5]; 3.9% in assay [6].

Turning to `COc1cc(C(C)O)c[n+](CCC2CNc3ccccc32)c1` (stereo unspecified), the growth inhibition was -4.65% in assay [1]; -2.2% in assay [2]; 5.8% in assay [3]; 18.6% in assay [4]; 6.45% in assay [5]; -21.1% in assay [6].

As to `CCNC(=O)COc1ccc(Br)cc1Br`, the growth inhibition in assay [1] is -3.7%; in assay [2], -5.2%; in assay [3], -3.8%; in assay [4], 11.2%; in assay [5] it was 8.4%; in assay [6], 15.2%.

Turning to `Cc1cc(N=Cc2cccs2)cc(Cl)c1O`, the growth inhibition in assay [1] was 21.7%; in assay [2] it was 14.4%; in assay [3], 5.05%; in assay [4] it was 12.2%; in assay [5] it was 41.8%; in assay [6], 24.8%.

In the case of `COc1ccc2nc(NCCNCCO)cc(NCCNCCO)c2c1`, the growth inhibition in assay [1] is -12.2%; in assay [2], -3.25%; in assay [3] it was 1.2%; in assay [4], 4.65%; in assay [5] it was -0.75%; in assay [6] it was 11.3%.

For `O=Cc1cccc2c([N+](=O)[O-])cccc12`, the growth inhibition is 55.5% in assay [1]; 19.5% in assay [2]; 32.6% in assay [3]; 6.95% in assay [4]; -1.9% in assay [5]; 49.5% in assay [6].

As for `CCN(CC)CCNc1ccc(C)c2sc3ccc(N)cc3c(=O)c12`, the growth inhibition in assay [1] is 30.3%; in assay [2], 18.1%; in assay [3] it was 8.9%; in assay [4], 28.3%; in assay [5] it was -0.35%; in assay [6] it was 19.8%.

On to `CC(C)NP(=O)(OC1CC(C)(C)N(O)C(C)(C)C1)OC1CC(C)(C)N(O)C(C)(C)C1`, for which the growth inhibition in assay [1] was 26.1%; in assay [2], 18.6%; in assay [3], 13.4%; in assay [4], -16.3%; in assay [5] it was 2%; in assay [6], 5.65%.

Regarding `Cc1cc(NCCN(C(C)C)C(C)C)nc(Nc2nc3cc(Cl)c(Cl)cc3[nH]2)n1`, the growth inhibition is 75.8% (active) in assay [1]; 39.2% in assay [2]; 77.8% (active) in assay [3]; 11.7% in assay [4]; 23.1% in assay [5]; 55.6% in assay [6].

As to `Nc1ncnc2c1ncn2C[c-]1[c-][c-][c-][c-]1.[Fe].[c-]1[c-][c-][cH-][c-]1`, the growth inhibition in assay [1] is -4.95%; in assay [2], -23.8%; in assay [3], -11.9%; in assay [4], -40.7%; in assay [5], -15.7%; in assay [6] it was -8.8%.

As to `COc1ccc(CC2COC(=O)[C@@H]2Cc2ccc(O)cc2)cc1OC` (stereo partly specified), the growth inhibition is -32.9% in assay [1]; -43.5% in assay [2]; -14.1% in assay [3]; -2.85% in assay [4]; 4% in assay [5]; -7.55% in assay [6].

With `CC1CN=C(N(Cc2ccccc2)C(=O)Nc2ccc(Cl)c(Cl)c2)S1` (stereo unspecified), the growth inhibition is -4.25% in assay [1]; 27.9% in assay [2]; -0.35% in assay [3]; 26.7% in assay [4]; -0.65% in assay [5]; 0.35% in assay [6].

With `O=c1cc[nH]c(=S)[nH]1.[Pt]`, the growth inhibition in assay [1] is 12.1%; in assay [2], 19.3%; in assay [3], 5.55%; in assay [4], -19.4%; in assay [5], 0.7%; in assay [6], 28.6%.

Regarding `Cc1ccc(S(=O)(=O)Oc2ccccc2C(=O)O)cc1`, the growth inhibition in assay [1] was -7.9%; in assay [2], -14.7%; in assay [3] it was -12.3%; in assay [4], -55.3%; in assay [5] it was 14.4%; in assay [6] it was -13.5%.

With `C=CCCCCCCCCCCCCCCCCCC`, the growth inhibition in assay [1] is -3.55%; in assay [2] it was -3.8%; in assay [3], 2.8%; in assay [4] it was 5.9%; in assay [5], -5.3%; in assay [6], 6.2%.

In the case of `Cc1c2c(cc3c1[nH]c1ccccc13)C(c1ccc(F)cc1)=NCC2`, the growth inhibition in assay [1] is -1.8%; in assay [2] it was 5.55%; in assay [3], 1.85%; in assay [4] it was -51%; in assay [5], -0.6%; in assay [6], -2.45%.

With `Cn1c(=O)c2n[nH]nc2n(C)c1=O`, the growth inhibition in assay [1] is 7.25%; in assay [2] it was -0.5%; in assay [3], -0.35%; in assay [4], -11.7%; in assay [5] it was -14.8%; in assay [6] it was 15.8%.

With `CCCCCCCCCCCCCCCCc1c(C(=O)OC)nc(NN)[nH]c1=O`, the growth inhibition in assay [1] is -6.3%; in assay [2], 5.2%; in assay [3], -26.5%; in assay [4], -2.85%; in assay [5], 2.1%; in assay [6], -12.8%.

`CCOc1cccc(OCC)c1C`: the growth inhibition in assay [1] is -4.55%; in assay [2], -17.4%; in assay [3], -2.55%; in assay [4] it was 11.3%; in assay [5] it was -9%; in assay [6], 14.9%.

`C=CCCCCCCCCCCCCCC`: the growth inhibition in assay [1] was -0.85%; in assay [2], -2.3%; in assay [3], -4%; in assay [4], 10%; in assay [5] it was -7.5%; in assay [6], 26.9%.

As for `O=C(Cn1c2c(c3ccccc31)CCCC2)N1CCOCC1`, the growth inhibition is -19.3% in assay [1]; -29.4% in assay [2]; -14.1% in assay [3]; 5.15% in assay [4]; -23.8% in assay [5]; -19.6% in assay [6].
